In all, about 53,000 sequences went through this assay and about 3,700 (7%) were called active. This is one part of a sample in which actives are shown more often than they occur. A number with no mark means an inactive call.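 Rule for the calls: active = gene knockdowns whose robust z-score for IL-1 alpha signal is at least 2 or at most -2, so actives lie on both sides; inactive = the rest.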

The nature of the assay: Components of the Cytosolic LPS Sensing Pathway: Gene Identification via Genome-wide siRNA Screen.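 Note: robust z of the log signal after scaling to non-targeting control siRNA wells of the plate.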 The conditions noted are these: RAW264.7 macrophages, IL-1a HTRF, actives lie on both sides, screened at 100 nM (by protocol), cells primed 5 h with Pam3CSK4 first. In outline: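 Using IL-1a HTRF as read-out, the screen measured release from RAW264.7 cells after 48h siRNA knockdown (100 nM), 5 h Pam3CSK4 priming and 24 h cytosolic LipidA. Values were expressed relative to negative-control wells as robust z-scores.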
(In general: In TR-FRET formats the signal depends on donor and acceptor labels being close together.)
As to GGUAUCAGACAGCUGUAACTT against Mptx1, the z-score is 0.359.
As for CCAAUUUACGACAAAUCGUTT against Entpd4, the figure is -0.56; as for GGAGCUGUUUCCAGUUCAGTT against Tomm40, -1.12.
With GGGUUAGGCCAGUUCUGAUTT against Reg3d, the z-score was -2.08 (active).
Take GGUCCAGAGAAUGUUAUUATT against Spinkl: the z-score is 0.263.
Take GCCUCCAACUGAACAAAUUTT against Tnfrsf14: the z-score was 0.0618.
For GGAGUUUAUGAGGAACUCGTT against Zwint, the z-score was -0.0598.
With GGCACAGACCUCACAGUUATT against Olfr64 the figure was 0.534; with GGUCAACCUUGAACUAAUATT against Dhx57, 0.452.
For GGUUGUGCAACACAGCUCUTT against Olfr218, the z-score is -2.31 (active).
As to GGCCUCAAGAAUGUAACAGTT against Psmf1, the z-score was -1.07.
Regarding GGGUUCAACACAGCCAAUGTT against Fam151a, the z-score was 0.987.
As for GGAAAAGCAAGAGGAAAGATT against Ifnb1, the figure is 2.39 (active); as for GGUACGAAGAAGACAAAAATT against Tnfsf9, -0.0411.
Regarding GGAGAAGAGUUAUUGGAUATT against Dnajb4, the z-score is 0.901.
As to GCUGAUAAGGAGGUACCAUTT against Igf2r, the z-score was 0.916.
For CCCAGACCAUACUACGGAUTT against Calb2, the z-score is -1.25.
CCACUAUCCCACCAAUCACTT against Lypd8: the z-score is -1.03.
Turning to CGAAUAUGGUAUUCACUCATT against Skint4, the z-score is 0.157.
Regarding GGUUAGAAUAUGCAGAACATT against Arntl, the z-score was -0.525.
For the sequence GGUCAAGUGCGAGAAACUCTT against Mafb, the z-score is -0.016.
In the case of GGAAAGAAGCAGCGGACUUTT against Nme7, the z-score is 2.29 (active).
Consider GGUACAAUACAUUCAAACATT against Serpinb6c, for which the z-score is -0.82.
For GGCAUUUGACUUUAUUGCATT against Nit1, the z-score is 3.54 (active).
Turning to GCUUCUAAUUGGAGAUUGCTT against Bex3, the z-score is -1.39.
On to CAAGUACAAGCAGUUGACCTT against BC061237, for which the z-score was -0.0958.
On to GGUGAUACCUCUGUCCUGGTT against Exosc5, for which the z-score is -1.17.
For CCAUUCAGUCGAUUACAUUTT against Chd9, the z-score was 0.204.
Turning to CCCAUGCUAUCAAUCAUUUTT against Olfr308, the z-score is 2.51 (active).
As for GCUUGAUGACUACCACUGATT against Rrp36, the z-score was 0.496.
Regarding CGGGUAUCAUCGAUUAUGGTT against Tnfaip6, the z-score is -0.356.
As for GCUUCGACACUUUAUUUCUTT against Cnp, the figure is 0.26; as for GCGAUUAUUUCGCUUUGGATT against Pcdha12, -0.502; as for CCGCACAAGAGGUAGAUACTT against Ddx5, -2.56 (active).
As for GGCGGAGUUUUUAAUACUCTT against Upb1, the z-score was 1.79.
With GGUGUUUGGGUACCAGUCUTT against Cyp8b1 the figure was -1.03.
GUCCCACACUGAUAAGAUUTT against Lcorl: the z-score is -0.602.
As for GGUCACAGCAAGUUAAUAATT against Ranbp9, the z-score was -2.1 (active).
As for GGCAGUGGAGUUAACAACATT against Dsg1b, the figure is -0.12.
For the sequence CGCGUAUCUGACCAGGUCATT against Ermard, the z-score is 0.889.
Take GGAUUUCACAGUCAAAAUUTT against Insrr: the z-score was -0.825.
As to CCAUAAAUCAUGAACUGGUTT against Sesn3, the z-score was -1.41.
For GGCGACAGCGUAAAAGUACTT against Lyst, the z-score is -0.347.
In the case of AACAUGUCCAACCUAGGCATT against Lefty1, the z-score was -1.44.
GGCAAUGAGUCUGACCUCUTT against Capg: the z-score is -1.39.
For the sequence GGCCAUUCAGAAGAUGCAGTT against Snapc2, the z-score was -0.852.
As for “GGAACAUCUUCAAAGAAGATT against Minar1”, the figure is -0.963.
GGACCUAAAGUUUCUCUCATT against Ccnc: the z-score was -0.2.
As for CGUGGAACAUAAGAAUGGATT against Gapdhs, the figure is 0.269; as for GGUGACAACACUUGUCAACTT against Ctnna2, -0.551.
As to GCUAAGACAGAACUCUUCUTT against Nap1l5, the z-score was 3.14 (active).
With GUAUCCUUCACAACUGUCUTT against Olfr786, the z-score was -1.66.
GGAUUUUUGAUGAUGUGUCTT against Arfgap1: the z-score is -0.795.
As to GGCAGAAUAUACUUGCCCUTT against Uevld, the z-score was -0.156.
In the case of CCCAUGGAAAUCCUCAGUATT against Ctsa, the z-score was -2.1 (active).
As for GGAAAUAGAAGACCAGUUUTT against Srsf3, the z-score is -1.43.
GCAUAGCUAACUCAGCAUATT against Map2k2: the z-score is 1.09.
For GCUUCCCGCUAUGAGUUCATT against Shisa7, the z-score was 2.24 (active).
With GGAUCUCCUUUUUUUUCAATT against Gabrr1, the z-score was 0.0887.
Consider GAAAACUCAAACAGCAUAUTT against Vmn1r216, for which the z-score is 0.833.
Turning to GGGCUUUCUUGGUUUUAUCTT against Depp1, the z-score was -0.377.
As for CCAUUUCCCAUUUCUGAAGTT against 1700001P01Rik, the z-score was -2.22 (active).
As for GGCGGUUUCACCUAUACAATT against Rspo4, the z-score was 0.821.
As for GGACUUCAUGGGUCGCUUUTT against Gstm2, the figure is -0.185; as for GCUCAUAUACACCAUUUCUTT against Tmem171, -1.12; as for GGAUCAUAGUUACAAGGCUTT against L3mbtl2, 0.458.
For the sequence GCUCAUUGGGAUCAUUGGUTT against Fancd2, the z-score is 1.45.
On to GGCCAUGGUUCUAUAGGACTT against Zbtb37, for which the z-score was 0.764.
Consider GGAUAAACAGCUGAAGGUGTT against Ccs, for which the z-score was 0.762.
For the sequence GGACAAACAGGGAGAAAGATT against Mogat2, the z-score is -0.091.
With GGUUAGCAGGGACCUAAUGTT against Zfp94, the z-score is 2.57 (active).
As for UAGUGAGCAAGGAAUUGGATT against Gm20815, the z-score was -0.238.
As to GCGAGAAUUCUCUUCCAAUTT against Gsx2, the z-score is 2.33 (active).
With CCUGUGGGACUCAAUGUUGTT against 2310039H08Rik the figure was -0.722.
As for GGCUGCUUAUAAAAUUUUCTT against Mipep, the figure is 0.398.
Turning to GUCGCAUCUCCAAAAAUGGTT against Olfr340, the z-score is -1.46.
For the sequence GGGCUCCUUUUUUUUUUUUTT against Frat1, the z-score was -2.55 (active).
With GACAAGGCUUCAUAAAAAGTT against Qrich1, the z-score was -0.312.
For GGCCUAUAAGUUGGACUCCTT against Sstr5, the z-score was -0.897.
As to GGUAGUAGGAGUUUCCUACTT against 4933414I15Rik, the z-score was 1.44.
As for GAUCCGUUGGGAAAAGAACTT against Ssbp4, the z-score was -0.881.
For the sequence GCUCUAGAAAGUUACAGAUTT against Crtam, the z-score is 0.317.
As for GCGAUCCUCUCUACUUAACTT against Eno4, the figure is -1.49.
With CGUUUCCUGCUCAAAUCCUTT against Abhd2 the figure was -1.17; with GCAAACUAUAGGUGCGUUGTT against Dscc1, 0.885; with GCGAUCCUGACUUGUUCAATT against Kdm6b, 2.27 (active).
For GCACGAUCUUCCAAACCCUTT against Dhh, the z-score was -1.25.
As for “CGUCCAUAGAACAAUUGCATT against Rnase12”, the z-score is 2.82 (active).
GGAGGACUCAGCACUCUUUTT against E130311K13Rik: the z-score is -0.769.
Take GGACUAGCGGACAUGGAUCTT against Ndc80: the z-score was 1.02.
With CCCAAAGCGUGACUGUCAATT against Sema4b the figure was -0.623; with CGAUUAUGAGCACUAUAUUTT against Ddx20, 2.12 (active); with GUUUCUGGAGACGGUGGAGTT against Rpl10a, 1.74.
With GGAAACUUCUUCCCGGUUGTT against Gsdmc, the z-score is 1.16.
As for CCAAUCGAUACAUCAUUUUTT against Gmcl1, the figure is 1.1; as for GGAAACGAUGACAUUUCAATT against Pnrc2, 0.0147.
For GGGUCACGUGCUGUCUCAUTT against Slc22a20, the z-score is -1.55.
As to GGAAGAAAAAAAAUCUCCATT against Frmd3, the z-score is 0.577.
As to GCCUCUCUCUAUCUAUGCATT against Tob2, the z-score was -2.2 (active).
As to GCUACUGCCGGAAUUUGGUTT against Tiam1, the z-score is 0.497.
Consider GGACUUGAAAUUAGCAAAATT against Arhgef3, for which the z-score is -0.0218.
With GGGAGCUCCAUUUAAAUUATT against Cnot6 the figure was -0.516.
As for GAUGUUCUGCAUCUACUUUTT against Olfr545, the figure is 1.46; as for GGAGUUAAACCACUCAAGATT against Ceacam11, -0.262; as for GCUCUGUCUUCAGGUCAUUTT against Olfr1040, -0.0484.
As to GGAGUACCUGUGGUGCAUUTT against Ahcy, the z-score was 0.213.
With GGAUGGUACAGGUCUGGUGTT against Fgfr3, the z-score is 4.82 (active).
With CGGCUAGAUGAUCCUACCUTT against Tsga13 the figure was -0.542.

Source of the values: PubChem BioAssay AID1508600 (Functional Genomics Laboratory (NCATS/FGL), 2020).
